Assay results taken from PubChem BioAssay (EPA / NIEHS).
Activity calls are given as the source filed them. How the source made its calls: active means hit-call score of the fitted dose curve at least 0.9, where 1 is the maximum; inactive means score below 0.9.

Read-out: Thrombomodulin, THBD (gene 7056)
Test: BSK_3C_Thrombomodulin: BioMAP Diversity Plus: 3C Assay for Thrombomodulin Biomarker Activity (AID 2283029)
Conditions: primary human endothelial cells (HUVEC); actives raise or lower the signal
Summary of the method: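 Thrombomodulin ELISA, human primary HUVEC, 24 h post-dose; data fitted in both directions relative to DMSO.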

Row | SMILES | outcome | AC50
1 | OCCCCO | inactive | 
2 | CCOP(=S)(OCC)SCS(=O)(=O)C(C)(C)C | inactive | 
3 | OCCN(CCO)CCO | inactive | 
4 | c1ccc2sc(SNC3CCCCC3)nc2c1 | inactive | 
5 | O=C(N[C@H]1CN2CCC1CC2)c1ccc2c(c1)OCCO2 | inactive | 
6 | Cc1cc(C)cc(C)c1 | inactive | 
7 | CCOP(=O)(OCC)OC(=CCl)c1ccc(Cl)cc1Cl | inactive | 
8 | c1ccc(-c2cccc(-c3ccccc3)c2)cc1 | inactive | 
9 | Nc1ccc(N)cc1 | inactive | 
10 | CN(C)C(=S)S | inactive | 
11 | CCCCOC(=O)COC(=O)c1ccccc1C(=O)OCCCC | inactive | 
12 | Cc1c([N+](=O)[O-])c(C)c([N+](=O)[O-])c(C(C)(C)C)c1[N+](=O)[O-] | inactive | 
13 | CC(C)O.CC(C)O.OCCN(CCO)CCO.OCCN(CCO)CCO.[Ti] | inactive | 
14 | N#Cc1cccnc1 | inactive | 
15 | Cc1ccccc1OP(=O)(Oc1ccccc1C)Oc1ccccc1C | inactive | 
16 | CCCCCCCCCCCCc1cccc(S(=O)(=O)O)c1 | inactive | 
17 | O=C(O)C1(c2ccc3c(c2)OC[C@H](Cc2ccc(-c4ccccc4)cc2)[C@H]3O)CCCC1 | inactive | 

Row | SMILES | outcome | AC50
18 | Cc1cc(Cl)ccc1N | inactive | 
19 | CCOC(=O)CCN(SN(C)C(=O)Oc1cccc2c1OC(C)(C)C2)C(C)C | inactive | 
20 | C=CC(Cl)CCl (stereo not drawn) | inactive | 
21 | CCC(C)(C#N)N=NC(C)(C#N)CC (stereo not drawn) | inactive | 
22 | [Cl][Sn]([c]1ccccc1)([c]1ccccc1)[c]1ccccc1 |  | 5 µM (active)
23 | O=[N+]([O-])c1ccc(Nc2ccccc2)cc1 | inactive | 
24 | Oc1cc(Cl)c(Cl)cc1Cl | inactive | 
25 | CCCCN(CCCC)C(=S)[S-].CCCCN(CCCC)C(=S)[S-].[Ni+2] | inactive | 
26 | O=C(CCl)NCO | inactive | 
27 | O=[N+]([O-])c1cccc2ccccc12 | inactive | 
28 | OC(Cc1ccccc1Cl)(Cn1[nH]cnc1=S)C1(Cl)CC1 (stereo not drawn) | inactive | 
29 | Cc1ccc2nc3sc(=O)sc3nc2c1 | inactive | 
30 | Cc1cccc(OP(=O)(Oc2cccc(C)c2)Oc2cccc(C)c2)c1 |  | 0.14 µM (active)
31 | Cc1cc(Cl)ccc1OC(C)C(=O)O (stereo not drawn) | inactive | 
32 | O=c1oc2ccccc2c(O)c1C(CC(O)c1ccc(-c2ccc(Br)cc2)cc1)c1ccccc1 (stereo not drawn) | inactive | 
33 | C#CCOC(=O)/C=C(C)/C=C/CC(C)CCCC(C)C (stereo not drawn) | inactive | 

Read-out: Urokinase-type plasminogen activator receptor (uPAR), PLAUR (gene 5329)
Test: BSK_4H_uPAR: BioMAP Diversity Plus: 4H Assay for Urokinase-type plasminogen activator receptor (uPAR) Biomarker Activity (AID 2283030)
Conditions: primary human endothelial cells (HUVEC); actives raise or lower the signal
Summary of the method: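 uPAR level read by ELISA on HUVEC cultures (BioMAP 4H) 24 h post-dosing, analyzed for gain or loss relative to DMSO. Parallel SRB staining assessed overt cytotoxicity.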

Row | SMILES | outcome | AC50
34 | OCCCCO | inactive | 
35 | CCOP(=S)(OCC)SCS(=O)(=O)C(C)(C)C | inactive | 
36 | OCCN(CCO)CCO | inactive | 
37 | c1ccc2sc(SNC3CCCCC3)nc2c1 | inactive | 
38 | O=C(N[C@H]1CN2CCC1CC2)c1ccc2c(c1)OCCO2 | inactive | 
39 | COCC(=O)N(c1c(C)cccc1C)[C@H](C)C(=O)OC | inactive | 
40 | Cc1cc(C)cc(C)c1 | inactive | 
41 | CCOP(=O)(OCC)OC(=CCl)c1ccc(Cl)cc1Cl |  | 30.8 µM (active)
42 | c1ccc(-c2cccc(-c3ccccc3)c2)cc1 | inactive | 
43 | Nc1ccc(N)cc1 | inactive | 
44 | CN(C)C(=S)S | inactive | 
45 | CCCCOC(=O)COC(=O)c1ccccc1C(=O)OCCCC | inactive | 
46 | Cc1c([N+](=O)[O-])c(C)c([N+](=O)[O-])c(C(C)(C)C)c1[N+](=O)[O-] | inactive | 
47 | CC(C)O.CC(C)O.OCCN(CCO)CCO.OCCN(CCO)CCO.[Ti] | inactive | 
48 | N#Cc1cccnc1 | inactive | 
49 | Cc1ccccc1OP(=O)(Oc1ccccc1C)Oc1ccccc1C |  | 11.7 µM (active)
50 | CCCCCCCCCCCCc1cccc(S(=O)(=O)O)c1 | inactive | 

Row | SMILES | outcome | AC50
51 | O=C(O)C1(c2ccc3c(c2)OC[C@H](Cc2ccc(-c4ccccc4)cc2)[C@H]3O)CCCC1 | inactive | 
52 | Cc1cc(Cl)ccc1N | inactive | 
53 | CCOC(=O)CCN(SN(C)C(=O)Oc1cccc2c1OC(C)(C)C2)C(C)C | inactive | 
54 | C=CC(Cl)CCl (stereo not drawn) | inactive | 
55 | CCC(C)(C#N)N=NC(C)(C#N)CC (stereo not drawn) | inactive | 
56 | [Cl][Sn]([c]1ccccc1)([c]1ccccc1)[c]1ccccc1 |  | 0.205 µM (active)
57 | O=[N+]([O-])c1ccc(Nc2ccccc2)cc1 | inactive | 
58 | Oc1cc(Cl)c(Cl)cc1Cl |  | 27.4 µM (active)
59 | CCCCN(CCCC)C(=S)[S-].CCCCN(CCCC)C(=S)[S-].[Ni+2] | inactive | 
60 | O=C(CCl)NCO | inactive | 
61 | O=[N+]([O-])c1cccc2ccccc12 | inactive | 
62 | OC(Cc1ccccc1Cl)(Cn1[nH]cnc1=S)C1(Cl)CC1 (stereo not drawn) |  | 20 µM (active)
63 | Cc1ccc2nc3sc(=O)sc3nc2c1 |  | 6.39 µM (active)
64 | Cc1cccc(OP(=O)(Oc2cccc(C)c2)Oc2cccc(C)c2)c1 | inactive | 
65 | Cc1cc(Cl)ccc1OC(C)C(=O)O (stereo not drawn) | inactive | 
66 | O=c1oc2ccccc2c(O)c1C(CC(O)c1ccc(-c2ccc(Br)cc2)cc1)c1ccccc1 (stereo not drawn) |  | 6.9 µM (active)
67 | C#CCOC(=O)/C=C(C)/C=C/CC(C)CCCC(C)C (stereo not drawn) | inactive | 

Read-out: Vascular endothelial growth factor receptor 2 (Homo sapiens) (UniProt P35968)
Test: BSK_4H_VEGFRII: BioMAP Diversity Plus: 4H Assay for Vascular endothelial growth factor receptor 2 (VEGFR2) Biomarker Activity (AID 2283031);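 on AC50: cell-surface VEGFR2 protein level quantified by ELISA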
Conditions: primary human endothelial cells (HUVEC); actives raise or lower the signal
Summary of the method: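 Measured by ELISA after 24 h of compound treatment: VEGFR2 on primary human umbilical vein endothelial cells, fitted in both directions relative to DMSO. Parallel cultures received SRB staining (560 nm) for overt cytotoxicity.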

Row | SMILES | outcome | AC50
68 | CCOP(=S)(OCC)SCS(=O)(=O)C(C)(C)C | inactive | 
69 | OCCN(CCO)CCO | inactive | 
70 | c1ccc2sc(SNC3CCCCC3)nc2c1 | inactive | 
71 | O=C(N[C@H]1CN2CCC1CC2)c1ccc2c(c1)OCCO2 | inactive | 
72 | COCC(=O)N(c1c(C)cccc1C)[C@H](C)C(=O)OC | inactive | 
73 | Cc1cc(C)cc(C)c1 | inactive | 
74 | CCOP(=O)(OCC)OC(=CCl)c1ccc(Cl)cc1Cl |  | 28.7 µM (active)
75 | c1ccc(-c2cccc(-c3ccccc3)c2)cc1 |  | 11 µM (active)
76 | Nc1ccc(N)cc1 | inactive | 
77 | CCCCOC(=O)COC(=O)c1ccccc1C(=O)OCCCC | inactive | 
78 | Cc1c([N+](=O)[O-])c(C)c([N+](=O)[O-])c(C(C)(C)C)c1[N+](=O)[O-] | inactive | 
79 | CC(C)O.CC(C)O.OCCN(CCO)CCO.OCCN(CCO)CCO.[Ti] | inactive | 
80 | N#Cc1cccnc1 | inactive | 
81 | Cc1ccccc1OP(=O)(Oc1ccccc1C)Oc1ccccc1C |  | 9.28 µM (active)
82 | CCCCCCCCCCCCc1cccc(S(=O)(=O)O)c1 | inactive | 
83 | O=C(O)C1(c2ccc3c(c2)OC[C@H](Cc2ccc(-c4ccccc4)cc2)[C@H]3O)CCCC1 | inactive | 

Row | SMILES | outcome | AC50
84 | Cc1cc(Cl)ccc1N | inactive | 
85 | CCOC(=O)CCN(SN(C)C(=O)Oc1cccc2c1OC(C)(C)C2)C(C)C | inactive | 
86 | C=CC(Cl)CCl (stereo not drawn) | inactive | 
87 | CCC(C)(C#N)N=NC(C)(C#N)CC (stereo not drawn) | inactive | 
88 | [Cl][Sn]([c]1ccccc1)([c]1ccccc1)[c]1ccccc1 | inactive | 
89 | O=[N+]([O-])c1ccc(Nc2ccccc2)cc1 | inactive | 
90 | Oc1cc(Cl)c(Cl)cc1Cl |  | 31 µM (active)
91 | O=C(CCl)NCO | inactive | 
92 | O=[N+]([O-])c1cccc2ccccc12 | inactive | 
93 | OC(Cc1ccccc1Cl)(Cn1[nH]cnc1=S)C1(Cl)CC1 (stereo not drawn) |  | 20 µM (active)
94 | Cc1ccc2nc3sc(=O)sc3nc2c1 |  | 9.18 µM (active)
95 | Cc1cccc(OP(=O)(Oc2cccc(C)c2)Oc2cccc(C)c2)c1 | inactive | 
96 | Cc1cc(Cl)ccc1OC(C)C(=O)O (stereo not drawn) | inactive | 
97 | O=c1oc2ccccc2c(O)c1C(CC(O)c1ccc(-c2ccc(Br)cc2)cc1)c1ccccc1 (stereo not drawn) |  | 5.2 µM (active)
98 | C#CCOC(=O)/C=C(C)/C=C/CC(C)CCCC(C)C (stereo not drawn) |  | 31.5 µM (active)
